Reference: PubChem BioAssay AID1159580 (chemical genetic matrix, 2015)
Several values for one entry are separate records, joined by “and”; a condition that tells them apart may be missing. Equal entries are not always repeated. About 2,000 (36%) of roughly 5,500 compounds were called active. About 18% were inconclusive and are not listed. Cut-off read from the data, not from the text of the source: active = normalized growth mostly below about 0.91 (no sharp cut-off); inconclusive = no clear call, values can overlap the other calls; inactive = mostly above about 0.92. Some of the results follow.

Experiment: chemical genetic growth profiling, strain panel (AID 1159580);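 note: tested at 20 µM; growth read once vehicle control cultures reached saturation at 30 °C; 1 = growth at the plate median or of vehicle wells; lower values mean less growth of the strain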
Settings: S. cerevisiae deletion strains, growth OD

Measured: normalized growth

C[C@]12CCC3c4ccc(O)cc4CCC3C1CCC2=O (stereo partly drawn)
inactive: locus YAL013W, strain DEP1, hits give low values 0.968 | locus YAL021C, strain ccr4, hits give low values 1 | locus YAL026C, strain drs2, hits give low values 0.993 | locus YAL030W, strain snc1, hits give low values 1.01 | locus YBL061C, strain skt5, hits give low values 0.999 | locus YBR009C, strain hhf1, hits give low values 0.953 | locus YBR021W, strain FUR4, hits give low values 0.875 | locus YBR023C, strain chs3, hits give low values 1.01 | locus YBR171W, strain sec66, hits give low values 0.992 | locus YBR229C, strain ROT2, hits give low values 0.96 | locus YBR231C, strain swc5, hits give low values 0.975 | locus YBR279W, strain paf1, hits give low values 0.988 | locus YCL011C, strain gbp2, hits give low values 1.01 | locus YCL016C, strain dcc1, hits give low values 1.01 | locus YCL029C, strain bik1, hits give low values 0.952 | locus YCL061C, strain MRC1, hits give low values 1.01 | locus YCL069W, strain vba3, hits give low values 1 | locus YCR088W, strain abp1, hits give low values 1.01 | locus YDL005C, strain med2, hits give low values 1.02 | locus YDL035C, strain GPR1, hits give low values 0.87 | locus YDL040C, strain nat1, hits give low values 1.01 | locus YDL101C, strain DUN1, hits give low values 0.987 | locus YDL134C, strain PPH21, hits give low values 0.901 | locus YDL185W, strain tfp1, hits give low values 0.96 | locus YDL192W, strain arf1, hits give low values 0.98 | locus YDR001C, strain nth1, hits give low values 1.02 | locus YDR069C, strain doa4, hits give low values 0.993 | locus YDR101C, strain arx1, hits give low values 0.923 | locus YDR159W, strain sac3, hits give low values 0.959 | locus YDR297W, strain sur2, hits give low values 1.01 | locus YDR318W, strain mcm21, hits give low values 0.967 | locus YDR334W, strain swr1, hits give low values 1.02 | locus YDR335W, strain msn5, hits give low values 0.998 | locus YDR388W, hits give low values 0.987 | locus YDR502C, strain sam2, hits give low values 0.939 | locus YEL003W, strain gim4, hits give low values 0.942 | locus YEL037C, strain rad23, hits give low values 1.01 | locus YEL061C, strain CIN8 (second series), hits give low values 1 | locus YEL061C, strain CIN8, hits give low values 0.997 | locus YER015W, strain faa2, hits give low values 1.01 | locus YER016W, strain bim1, hits give low values 0.978 | locus YER110C, hits give low values 0.985 | locus YER111C, strain swi4, hits give low values 1.02 | locus YER155C, strain BEM2 (second series), hits give low values 0.905 | locus YER155C, strain BEM2, hits give low values 1 | locus YER167W, strain BCK2, hits give low values 1.03 | locus YFR010W, strain ubp6, hits give low values 1 | locus YGL078C, strain dbp3, hits give low values 0.969 | locus YGL086W, strain mad1, hits give low values 0.959 | locus YGL167C, strain pmr1, hits give low values 1.03 | locus YGL173C, strain kem1, hits give low values 0.963 | locus YGL227W, strain vid30, hits give low values 1.03 | locus YGL240W, strain doc1, hits give low values 0.944 | locus YGL248W, strain PDE1, hits give low values 0.962 | locus YGL253W, strain hxk2, hits give low values 0.951 | locus YGR135W, strain pre9, hits give low values 1.02 | locus YGR252W, strain gcn5, hits give low values 0.874 | locus YHR013C, strain ard1, hits give low values 1.01 | locus YHR027C, strain rpn1, hits give low values 1 | locus YHR030C, strain SLT2, hits give low values 1.01 and 0.986 | locus YHR079C, strain IRE1 (second series), hits give low values 0.992 | locus YHR079C, strain IRE1, hits give low values 0.989 | locus YHR094C, strain hxt1, hits give low values 0.999 | locus YHR129C, strain ARP1, hits give low values 1.01 | locus YHR142W, strain chs7, hits give low values 0.949 | locus YHR200W, strain rpn10, hits give low values 0.984 | locus YIL066C, strain RNR3, hits give low values 0.982 | locus YIL073C, strain SPO22, hits give low values 0.94 | locus YIL125W, strain kgd1, hits give low values 0.986 | locus YIR030C, strain dcg1, hits give low values 1.02 | locus YJL092W, strain hpr5, hits give low values 1.02 | locus YJL095W, strain BCK1 (second series), hits give low values 1.01 | locus YJL095W, strain BCK1, hits give low values 0.919 and 0.992 | locus YJL115W, strain asf1, hits give low values 1.02 | locus YJL129C, strain trk1, hits give low values 1.03 | locus YJL134W, strain LCB3, hits give low values 0.992 | locus YJL154C, strain vps35, hits give low values 1.02 | locus YJL164C, strain tpk1, hits give low values 0.957 | locus YJL166W, strain qcr8, hits give low values 0.987 | locus YJL168C, strain set2, hits give low values 1 | locus YJL187C, strain SWE1 (second series), hits give low values 0.969 | locus YJL187C, strain SWE1, hits give low values 1.01 | locus YJR043C, strain POL32, hits give low values 0.937
active: locus YDL074C, strain BRE1, hits give low values 0.766 | locus YDR137W, strain rgp1, hits give low values 0.682 | locus YDR162C, strain NBP2, hits give low values 0.761 | locus YDR195W, strain ref2 1.26 [resistant] | locus YDR392W, strain spt3, hits give low values 0.625
